Compound activity as filed in PubChem BioAssay.
The list is not random: actives were taken first. Their share in the collection is about 1.5%.
N-glyco inh: blocks N-linked glycosylation in D54 reporter cells | D54 ERlucT glycosylation luciferase reporter, 24 h; percent of 100 nM tunicamycin response | reporter increase, % at 12.5 µM | actives 0.23% (n = 360,000);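 active = mean luciferase reporter signal, scaled so untreated is 0 and the glycosylation-blocking control 100, at or above a set limit in every replicate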;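 note: luciferase carries N-glycosylation sites so blocking glycosylation raises the light; 0% = median of neutral control wells and 100% = median of 100 nM tunicamycin wells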
PvdQ acylase: P. aeruginosa PvdQ acylase inhibition; actives 0.063% (n = 340,000); inhibition, % at 10 µM; purified PvdQ acylase, fluorescence plate reader; in the data active = inhibition above about 30%, passing the limit was not always enough;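 note: 0% = vehicle neutral wells and 100% = reference inhibitor wells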
RAD54 branch: inhibitors of human RAD54 branch migration | RAD54 Holliday junction branch migration, FAM/BHQ fluorescence | inhibition, % at 10.4 µM | actives 0.14% (n = 360,000) | AID 602329;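 active = mean normalized replicate activity at least 40 and at least half of replicates scoring 40 or more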;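 note: 0% = median of neutral control wells and 100% = median of positive control wells; inhibitors cause a drop in the FAM fluorescence signal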
dFosB act-1: enhances mouse delta FosB homodimer DNA binding. P13346. purified delta FosB, TAMRA-CDK5 oligo fluorescence polarization; percent of positive-control signal above neutral wells. activation, % at 25 µM. actives 0.99% (n = 340,000). AID 493131;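 active = mean activation above about 17%, with every replicate also reaching it, limit read from the data, passing the limit was not always enough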
CFTR F508del cor: correctors of CFTR F508del function in bronchial epithelial cells. activity (quench increase), % at 7.58 µM. actives 0.36% (n = 350,000). CFBE cells, YFP halide quenching; stimulated with forskolin plus potentiator P3; % fluorescence drop versus neutral controls;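 active = mean added fluorescence quench of at least 8% versus neutral control, with both replicates also reaching 8%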;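 note: cells transiently co-express mutant CFTR-F508del with the halide-sensitive YFP; corrector assay measuring rescue of mutant channel to the surface after 24 h compound exposure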
RAD52 inh: blocks human RAD52 DNA annealing | P43351 | recombinant RAD52 DNA annealing, FRET fluorescence | inhibition, % at 18.7 µM | actives 0.46% (n = 360,000) | AID 651710;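 active = every replicate showing at least 50% inhibition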
dFosB act-2: activators of mouse delta FosB homodimer DNA binding; shares compounds with dFosB act-1; purified delta FosB, TAMRA-CDK5 oligo fluorescence polarization; normalised: neutral wells 0, positive control 100; activation, % at 24.9 µM; 2,400 tested, under 10 active;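 active = highest replicate activation at or above 34% and every replicate reaching that threshold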;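 note: higher polarization means more probe DNA bound by delta FosB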
* hit, by the source's call; . = no result shown.

SMILES | N-glyco inh | PvdQ acylase | RAD54 branch | dFosB act-1 | CFTR F508del cor | RAD52 inh | dFosB act-2
Cc1ccc(C)c(NC(=O)c2ccccc2NS(=O)(=O)c2cc([N+](=O)[O-])ccc2C)c1 | -8 | -3 | 4 | 27* | . | 3 | 6
COc1cc(OC)cc(C(=O)NC(=S)Nc2ccc3[nH]c(=O)[nH]c3c2)c1 | 1 | -7 | 3 | 24* | -2 | 7 | -1
O=C(C[C@@H]1CC[C@H]2[C@@H](COC[C@@H](O)CN2CC2CCCCC2)O1)NCc1ccc(F)cc1 | . | . | -8 | . | 0 | 5 | .
CN1C2=CC=CC=CC2=[N+](C)C12C=CC(=[N+]([O-])[O-])C=C2[N+](=O)[O-] (stereo unspecified) | -1 | 10 | . | -4 | 3 | -25 | .
COCCN(C(=O)COC(=O)COc1ccc2ccccc2c1)c1c(N)n(Cc2ccccc2)c(=O)[nH]c1=O | 1 | -6 | -4 | 19* | -2 | -20 | 0
CCOC(=O)c1c(C)n(-c2ccc(C)cc2)c2ccc(O)c(CN(C)C)c12 | 5 | -22 | 37 | -4 | 0 | 43 | .
O=C(NC1CC1)C1CCN(C2CCN(C(=O)c3c(F)cccc3Cl)CC2)CC1 | 2 | -5 | -8 | 27* | -1 | -23 | 2
CNC(=O)C[C@@H]1CC[C@H]2[C@H](COc3ccc(NC(=O)Nc4ccccc4F)cc3C(=O)N2C)O1 | . | . | -3 | . | 1 | 21 | .
CC(C)C[C@@H](CN1CCCC1CN1C(=S)NC[C@@H]1Cc1ccc(O)cc1)N1C[C@H](Cc2ccc(O)cc2)N(CC2CCCCCC2)C1=S (stereo partly specified) | -8 | -4 | 0 | 21* | 6 | -17 | 2
CCOc1ccc(NC(=O)[C@@H](NC(=O)OCc2ccccc2)[C@@H](C)CC)cc1 | 0 | 7 | . | -5 | . | . | .
COc1ccc(C(=O)Nc2ccccc2-c2nnn(CC(N)=O)n2)cc1 | 3 | -13 | 0 | 44* | -1 | 0 | 3
COc1ccccc1NC(=O)COC(=O)c1c(NC(C)=O)sc(C)c1C | 2 | . | -4 | . | -1 | -64 | .
O=C(Nc1cccc([N+](=O)[O-])c1)Nc1cccc([N+](=O)[O-])c1 | -10 | -10 | . | -4 | . | -2 | .
CO[C@H]1CN(C)C(=O)c2cc(NC(=O)c3ccc(F)cc3)ccc2OC[C@@H](C)N(C(=O)CN(C)C)C[C@@H]1C | . | . | . | . | 0 | . | .
O=C(COC(=O)c1cc(S(=O)(=O)Nc2ccccc2Cl)ccc1O)Nc1nc2ccccc2s1 | 0 | -12 | . | 32* | -1 | -17 | 7
O=C(CSc1nnc2c(n1)[nH]c1ccc(S(=O)(=O)N3CCOCC3)cc12)Nc1ccccc1Cl | -8 | -6 | -6 | 26* | -3 | -24 | -1
O=C(Nc1nc(-c2cccnc2)cs1)c1ccccc1Cl | -1 | -6 | -13 | 24* | 0 | -8 | 7
CCc1ccc(NC(=O)NNC(=O)c2cc3ccccc3cc2O)cc1 | 1 | -16 | -6 | 39* | -1 | 2 | 4
COc1cc(/C=C/c2nc(N)nc(-c3ccccc3O)n2)cc(OC)c1OC | 1 | -8 | . | 34* | . | . | 3
COc1cc(NC(=O)CSc2nc(C3CC3)nc3ccccc23)cc(OC)c1 | 5 | -7 | 2 | 88* | 1 | -11 | 4
COc1ccc(-c2nc(C(N)=O)c3[nH]c(=O)n(-c4cccc(Cl)c4)c3n2)cc1OC | 36* | -3 | 8 | 29* | . | . | -17
C[C@@H]1CCCCO[C@@H](CN(C)S(=O)(=O)c2ccc(Cl)cc2)[C@H](C)CN([C@H](C)CO)C(=O)c2cc(NC(=O)Cc3ccccc3)ccc2O1 | . | . | 5 | . | -3 | 19 | .
Cn1c(=O)c(=O)n(C)c2cc(S(=O)(=O)CCC(=O)Nc3cccc(C(F)(F)F)c3)ccc21 | 2 | -4 | -14 | 21* | 2 | -8 | 3
COc1cc2c(cc1OC)C(c1ccccc1)=NCC2 | 0 | 15 | -1 | 0 | 0 | -6 | .
CCCNC(=O)N1C[C@H]2[C@@H](c3ccccc31)[C@H](CO)N2Cc1cc(F)ccc1F | . | . | -1 | . | -1 | -15 | .
O=C(CCc1nc2ccccc2[nH]1)Nc1ccccc1 | 1 | -10 | -10 | -2 | . | . | .
O=C(NCC[C@@H]1CC[C@H](NC(=O)C2CCCC2)[C@@H](CO)O1)c1cc(Cl)cc(Cl)c1 | . | . | 8 | . | -2 | 0 | .
CCOc1cc(/C=N/N=C(\N)c2nonc2N)cc(Br)c1OCc1cccc2ccccc12 | 0 | 0 | -5 | 41* | . | . | 4
COc1ccc(S(=O)(=O)Nc2ccc3c(c2)C(=O)N([C@H](C)CO)C[C@@H](C)[C@H](CN(C)C(=O)Nc2cccc4ccccc24)OCCCC[C@@H](C)O3)cc1 | . | . | 3 | . | 0 | . | .
